High-throughput results: PubChem BioAssay, National Center for Advancing Translational Sciences (NCATS)
In the library only some 10% were active in any assay of this set; here they are far more common.
G9a inh – inhibitors of human histone lysine methyltransferase G9a | Q96KQ7 | G9a H3K9 monomethylation, AlphaScreen, 2 h | Potency, µM (highest dose often 102 µM), for the others: at the highest dose activity, negative = inhibition, actives largely listed as inhibitors | 8.8% of 350,000 active | AID 504332; further: potency means the concentration at half of the fitted maximal effect; on the % scale 0 is the no-effect control and ±100 the full control effect; nearly all actives have a fitted effect of over 75% in size
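Compounds were preincubated with 20 nM G9a for 15 min, after which biotinylated H3K9 peptide (500 nM) and SAM (20 uM) started a 2 h room-temperature reaction. Monomethylated product was quantified by antibody-based AlphaScreen chemiluminescence.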
HP1b chromo inh – HP1-beta chromodomain-methylated histone interaction inhibition; 0.56% of 390,000 active; AlphaScreen HP1-beta / biotin-H3K9me3 peptide binding; Potency, µM (series often up to 114 µM), for inactives: top-dose activity change, negative = inhibition, most hits filed as inhibitors; P83916; AID 540317; further: potency means the concentration at half of the fitted maximal effect; nearly all actives have a fitted effect of over 70% in size
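Compound inhibition of the preformed complex between 50 nM HP1-beta and 50 nM biotinylated H3K9me3 peptide was read by AlphaScreen. Buffer was PBS pH 7.4 with 0.01% Tween-20. Incubations ran 30 min at room temperature, with 10 ug/mL donor/acceptor beads.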
CtBP-E1A blk – inhibitors of CtBP/E1A interaction. AlphaScreen GST-E1A/His-CtBP binding, 1536-well; active compounds read low. activity change, % (concentration not given with the values). 0.49% of 340,000 active. AID 651724; in the data active means activity change below about -65%; inconclusive means mostly about -30% to -63%; further: on the % scale 0 is the no-effect control and ±100 the full control effect
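In 5 uL wells, 23 nL compound meets equimolar GST-E1A and His-CtBP (5X stock 125 nM each) for 2 h, 37 °C. Beads (5X, 50 ug/mL) then 1 h, 37 °C, dark.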
BAZ2B inh – BAZ2B (human) inhibition; Q9UIF8; AlphaScreen BAZ2B-H3K14Ac peptide displacement; Potency, µM (titrated, usually from 114 µM), without a hit: at the highest dose activity change, negative = inhibition, actives largely listed as inhibitors; 4.4% of 360,000 active; further: potency means the concentration at half of the fitted maximal effect; on the % scale 0 is the no-effect control and ±100 the full control effect; nearly all actives have a fitted effect of over 60% in size
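In this displacement format the biotinylated H3(5-23) peptide acetylated at Lys14 serves as ligand at 50 nM, with BAZ2B at 50 nM in PBS pH 7.4 containing 0.01% Tween-20. Donor and acceptor beads are 10 ug/mL final.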
Six1-Eya2 inh – blocks human Six1 binding to Eya2. Q15475+O00167. AlphaScreen GST-Six1/His-Eya2 binding, biochemical; active compounds read low. activity change, % (test concentration not listed). 0.56% of 360,000 active; in the data active means activity change below about -65%; inconclusive means mostly about -30% to -63%; further: on the % scale 0 is the no-effect control and ±100 the full control effect
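Compounds are tested against tagged Six1 and Eya2 proteins bridged by glutathione donor and nickel acceptor beads; after a one-hour incubation at 37 °C without light, AlphaScreen emission is recorded.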
JMJD2A Tudor – JMJD2A Tudor domain (human) inhibition; AlphaScreen JMJD2A-Tudor / H3K4me3 peptide binding; Potency, µM (top dose mostly 114 µM), for the others: at the top dose activity change, negative = inhibition, usual class: inhibitors; 4.4% of 390,000 active; further: potency means the concentration at half of the fitted maximal effect; on the % scale 0 is the no-effect control and ±100 the full control effect; nearly all actives have a fitted effect of over 50% in size
Target sequence (O75164 whole entry, looked up, the tested form may be a part): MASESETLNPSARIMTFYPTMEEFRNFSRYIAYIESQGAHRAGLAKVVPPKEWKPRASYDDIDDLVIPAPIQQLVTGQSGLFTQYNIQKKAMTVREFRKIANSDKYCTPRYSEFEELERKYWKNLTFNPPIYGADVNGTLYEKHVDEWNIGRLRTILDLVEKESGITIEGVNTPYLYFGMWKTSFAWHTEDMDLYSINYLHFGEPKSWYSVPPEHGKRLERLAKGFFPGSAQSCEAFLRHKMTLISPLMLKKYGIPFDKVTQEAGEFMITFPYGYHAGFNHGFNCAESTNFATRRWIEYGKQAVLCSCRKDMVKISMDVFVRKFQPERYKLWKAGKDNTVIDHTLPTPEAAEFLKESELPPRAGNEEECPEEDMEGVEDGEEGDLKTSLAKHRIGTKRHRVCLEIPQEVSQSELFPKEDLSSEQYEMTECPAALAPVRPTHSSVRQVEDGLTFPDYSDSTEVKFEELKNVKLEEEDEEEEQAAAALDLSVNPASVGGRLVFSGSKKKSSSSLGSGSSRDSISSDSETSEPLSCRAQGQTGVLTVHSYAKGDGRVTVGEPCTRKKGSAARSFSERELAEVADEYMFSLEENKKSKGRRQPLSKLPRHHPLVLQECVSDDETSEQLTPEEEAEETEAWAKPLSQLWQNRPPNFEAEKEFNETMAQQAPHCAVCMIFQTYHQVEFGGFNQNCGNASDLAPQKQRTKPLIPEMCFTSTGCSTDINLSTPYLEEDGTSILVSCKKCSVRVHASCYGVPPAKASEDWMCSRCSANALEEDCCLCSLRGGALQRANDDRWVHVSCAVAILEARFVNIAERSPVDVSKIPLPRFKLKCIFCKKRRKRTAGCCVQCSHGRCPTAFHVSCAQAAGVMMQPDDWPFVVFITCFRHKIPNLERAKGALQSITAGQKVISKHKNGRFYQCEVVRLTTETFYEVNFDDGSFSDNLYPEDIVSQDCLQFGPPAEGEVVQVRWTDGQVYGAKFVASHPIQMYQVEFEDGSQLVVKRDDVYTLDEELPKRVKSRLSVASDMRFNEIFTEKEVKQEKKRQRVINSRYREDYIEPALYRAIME
The depositor's hits bear a star; u = inconclusive; x = no result given; [ ] = another dose, or the depositor's remark. Unless noted, the call rests on the fitted dose curve; in most records, active means well fitted inhibition curve with a large enough effect; inconclusive means small, poorly fitted or top-dose-only effect; inactive means no such curve, though single readings can be large or run the other way.

SMILES | G9a inh | HP1b chromo inh | CtBP-E1A blk | BAZ2B inh | Six1-Eya2 inh | JMJD2A Tudor
CCN1CCc2c(sc(NC(=O)c3ccc(C(=O)c4ccccc4)cc3)c2C(N)=O)C1 | 71µM* | 8% | -12 | 40µM* | -11 | u
CCCCC(Sc1ccc2nnc(-c3ccccn3)n2n1)C(=O)O (centres undefined) | x | -5%[57 µM] | x | x | x | u
Cc1cc[n+](-c2[nH]c(=O)sc2/C=N/NC([S-])=Nc2ccccc2)cc1 | 28µM* | u | -18 | u | u | u
COc1cc(-c2cc(-c3ccccc3)nc(SCC(=O)O)c2C#N)cc(OC)c1OC | 50µM* | -18% | 0 | 0% | -13 | -8%
COc1ccc(NC(=O)c2ccc(CN3CCc4ccccc4C3)cc2)cc1OC | 71µM* | 10% | 2 | -23% | -14 | -1%
O=C1COc2ccc(C(=O)COC(=O)/C=C/c3ccc(Br)o3)cc2N1 | 28µM* | -53% | -10 | 45µM* | -18 | u
C#CCOCCOCCOCCNc1nc(N2CCN(C(=O)[C@H](CCCCN)n3cc(CN)nn3)CC2)nc(N2CCN(C(=O)[C@H](CCCCN)n3cc(CN)nn3)CC2)n1 | x | 29% | 0 | x | -2 | 79µM*
O=C(CSc1nc2ccccc2s1)N1N=C(c2cccs2)CC1c1ccc(F)cc1 (centres undefined) | 13%[59 µM] | 28% | 8 | -10% | 3 | -10%
COc1ccc(CCC(=O)NCc2nc3cccnc3n2Cc2ccc(OC)cc2)cc1 | 2%[59 µM] | 23%[57 µM] | x | 0% | x | -9%
CC1(C)CC(=O)c2sc(NS(=O)(=O)c3cc(Cl)ccc3Cl)nc2C1 | u | 9% | -2 | -3% | 1 | -10%
O=C(Cn1cc(C(=O)C2CCCCC2)c2ccccc21)Nc1ccccc1Cl | 5%[59 µM] | 26% | x | -1% | x | -3%
COc1ccc2c(c1)CC/C(=C/c1ccco1)C2=O | u | u | -12 | 35µM* | -10 | -34%
Cc1cc(C)n2nc(CC(=O)NNC(=O)c3ccccc3Cl)nc2n1 | 7.1µM* | 55% | -8 | 14% | 1 | 5%
Cc1cc(-c2n[nH]c(=S)n2/N=C/c2ccc(C)o2)n[nH]1 | 7.9µM* | u | -9 | -29% | -10 | 3.2µM*
CC(=O)N1CCc2cc(Br)cc(S(=O)(=O)N3CCN(c4cccc(C(F)(F)F)c4)CC3)c21 | -18%[59 µM] | 35% | x | 1% | x | -9%
Cc1c(-c2nsc(NC(=O)c3ccccc3)n2)nnn1-c1ccc(C(F)(F)F)c(Cl)c1 | -7%[59 µM] | 9% | x | 2% | x | -17%
CCc1nc2nc(C)c(NS(=O)(=O)c3ccc(C(C)(C)C)cc3)c(=O)n2[nH]1 | 12%[59 µM] | 21% | x | 4% | x | -13%
FC(F)(F)c1ccc(/C=N/N2CCN(Cc3cccc4ccccc34)CC2)cc1 | -12% | -2% | -8 | -30%[57.1 µM] | 3 | -20%[57.1 µM]
COC(=O)c1ccc2c(=O)n(Cc3ccc4c(c3)OCO4)c(=S)[nH]c2c1 | 24% | 45% | x | -4% | 10 | -10%
CCOC(=O)Cc1cc(C(=O)Nc2ccc(Br)cc2)sc1-c1ccc(C)cc1 | 27%[59 µM] | 62% | x | 1% | x | 6%
CC(=O)NC1C(=O)N(CCN2CCOCC2)c2ccc(Cl)cc21 (centres undefined) | 32µM* | u | -8 | 8.9µM* | -24 | 13µM*
CCOC(=O)c1c(-c2ccc(C)cc2)csc1NC(=O)C1CCCO1 (centres undefined) | -1%[59 µM] | 66% | 0 | 5% | 5 | 26%
Cc1onc(-c2c(F)cccc2Cl)c1C(=O)Nc1c(C)n(C)n(-c2ccccc2)c1=O | -48% | 18% | 9 | 14% | 7 | -5%
CCCSc1ncc(Cl)c(C(=O)Nc2sc3c(c2C(=O)OC)CCCC3)n1 | 10%[59 µM] | 12% | x | 0% | x | -14%
CCCCN(C)C(=O)C1CCCN(c2ncnc3onc(C)c23)C1 (centres undefined) | 1%[59 µM] | 68% | x | 27%[57.1 µM] | x | -6%
SMILES | G9a inh | HP1b chromo inh | CtBP-E1A blk | BAZ2B inh | Six1-Eya2 inh | JMJD2A Tudor
C=C1N(C)c2cc([N+](=O)[O-])c(N)cc2C1(C)C | 32µM* | u | 0 | 45µM* | u | u
CCOC(=O)c1ccccc1NC1c2ccccc2C(=O)N1C1CCN(C(=O)OCC)CC1 (centres undefined) | 40µM* | 18% | 0 | -26% | 0 | -19%
COc1ccc(C(CC(=O)Nc2ccc(OC)c(OC)c2)N2Cc3ccccc3C2=O)cc1 (centres undefined) | -26%[59 µM] | 12% | x | 79µM* | x | -27%
CC1CCCCC1N1CCN(C(=O)c2cccc(F)c2)CC1 (centres undefined) | u | u | -10 | u | 4 | 40µM*
O=C(CN1C(=O)COc2ccc(S(=O)(=O)N3CCCC3)cc21)N1CCN(c2ccccc2F)CC1 | -2%[59 µM] | 33% | x | -14% | x | -17%
O=C(O)c1cccc(-c2cccc(-c3nn4c(=O)cc(N5CCNCC5)nc4s3)c2)c1 | x | x | x | x | x | -26%
CC(C)Cn1c(-c2cccs2)nc2ccccc21 | -4%[2.33 µM] | 33% | -4 | 3% | -2 | 0%
Cc1cc(C)cc(NC(=O)c2cc(S(=O)(=O)N3CCOCC3)cn2C)c1 | 8%[59 µM] | 39% | x | -4% | x | -2%
O=C(NNC(=S)Nc1ccccc1)c1ccc2ncccc2c1 | 28µM* | 10% | 24 | 10% | 17 | -21%
CCOC(=O)C1CCN(C2=NC(=O)/C(=C/c3ccc(Cl)cc3)S2)CC1 | 0% | 23% | 2 | u | 1 | -12%
COc1ccc(-c2noc(CSc3nc(N)cc(=O)[nH]3)n2)cc1OC | -36%[59 µM] | 12% | x | -3% | x | -7%
CCCCN(C)CCCNC(=O)C1CCN(c2nc3ccc(CC)cc3s2)CC1 | -36%[59 µM] | 21% | x | -9% | x | -10%
CCOc1ccc(NC(=O)CN2CCN(CC(=O)Nc3ccccc3OCC)CC2)cc1 | 3%[59 µM] | 27%[57 µM] | x | 0% | x | -6%
COc1ccc(NC(=O)CCN2C(=O)c3ccccc3C2=O)c(OC)c1 | 8% | 5% | -5 | 4% | 17 | -17%
O=C(NCc1n[nH]c(=S)n1-c1ccc(Cl)c(Cl)c1)c1ccco1 | 8%[12.7 µM] | 18% | 0 | -8% | 15 | 50µM*
COc1ccc(C=O)cc1COc1ccc(C)cc1[N+](=O)[O-] | u | 32% | -4 | u | -4 | -21%
COc1ccc(C(=O)Nc2ccc(-c3ccc(C)o3)cc2)cc1S(=O)(=O)N1CCOCC1 | u | -52% | -12 | -3% | -22 | -10%
